Test results from PubChem BioAssay AID743279 (National Center for Advancing Translational Sciences (NCATS), 2014).
Hit rate of the full screen: of about 360,000 compounds, about 17,000 (4.7%) were called active. Roughly 5% stayed inconclusive and do not appear here. Cut-off read from the data, not from the text of the source: active = activity change below about -50%; inconclusive = mostly about -30% to -49%; inactive = weaker than that. The list comes from a sample in which actives are over-represented; it also holds similar structures and randomly drawn compounds.

experiment: qHTS for Inhibitors of Inflammasome Signaling: IL-1-beta AlphaLISA Primary Screen; settings: THP-1 LPS/ATP IL-1B secretion, 16 h; at 57.5 µM, stronger effect = lower value
Method in brief: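 THP-1 cells pretreated 1 hr with compounds (up to 57.5 uM final), then stimulated with LPS (250 ng/mL final) plus ATP (1.25 mM final); secreted IL-1B measured by AlphaLISA after 16 hr, decreased signal indicating inhibition.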
% is set by controls: 0 for no effect and ±100 for the full control effect.

Activity change, active:
Cc1ccc(NC2=C(Cl)C(=O)OC2OC(=O)c2ccccc2C)cc1 (stereo not drawn) -89.8%, C=CC[C@H](CC(=O)N(CCO)Cc1ccccc1)C(=O)N[C@@H](COC(=O)[C@@H](CC=C)Cc1ccc(F)cc1)Cc1ccccc1 -67.6%, Cc1nc2sc(C(=O)c3ccccc3)c(N)c2c2c1CCCC2 -96%, CCC(=O)Nc1nc2ccccc2n1Cc1ccccc1C -56%, CCOc1ccc(C(=O)Nc2cccc(SC)c2)cc1 -79.8%, CC(Nc1nc(C(F)(F)F)nc2ccccc12)c1cccs1 (stereo not drawn) -63.4%, CSc1ccc(CN2C(=O)NC3(CCCCCC3)C2=O)cc1 -60.4%, Cn1nc(C(F)(F)F)c(C(=O)Nc2cccc(C(F)(F)F)c2)c1SCc1ccc(Cl)cc1 -81.8%, COc1ccc(C2Nc3ccccc3C(=O)N2Cc2ccccc2)cc1Cn1nnc2ccccc21 (stereo not drawn) -62.4%, Cc1ccc(C)c(OCCC(=O)OCC(=O)NC(=O)NCc2ccccc2)c1 -87.8%, CCOC(=O)C1=C(CCc2ccccc2)NC(=O)NC1c1ccc2ccccc2c1 (stereo not drawn) -52.7%, C#CCOCCOCCOCCNc1nc(N2CCN(C(=O)CCCCCCCCCCNC(=O)[C@H]([C@@H](C)CC)n3cc(CCCCN=C(N)N)nn3)CC2)nc(N2CCN(C(=O)CCCCCCCCCCNC(=O)[C@H](CO)n3cc(CCCSC)nn3)CC2)n1 -111%

Activity change, inactive:
CN1CCN(c2ccncc2S(=O)(=O)N2CCCC2)CC1 21.6%, CCc1ccc(NC(=O)N[C@H](C(=O)O)C(C)CC)cc1 (stereo partly drawn) 21.9%, O=C(NCc1ccco1)/C(=C\c1cccc([N+](=O)[O-])c1)NC(=O)c1ccco1 29.6%, Cc1c(NC(=O)c2cc(-c3ccc(Br)cc3)on2)c(=O)n(-c2ccccc2)n1C -16.8%, O=C(c1ccc2c(c1)C(=O)N(c1ccc(Cl)cc1)C2=O)N1CCN(c2ccccn2)CC1 15.8%, COc1cc(/C=C/C(=O)OCC(=O)c2ccccc2)cc(OC)c1OC 18.6%, Cc1cccc(N(C(=O)c2sc(C)nc2C)C(C(=O)NCC2CCCO2)c2ccccc2)c1 (stereo not drawn) 17.8%, N#CCSc1nc2c(c(=O)n1Cc1ccccc1)C1(CCCC1)Cc1ccccc1-2 4.25%, C[C@]12CCC(=O)C=C1C=CC1C2CC[C@@]2(C)C1CC[C@@]21CCC(=O)O1 (stereo partly drawn) -21.4%, CCOc1cc(C(C(=O)NCC2CCCO2)N(C(=O)Cn2nnc3ccccc32)c2cccc(OC)c2)ccc1O (stereo not drawn) -7.04%, C=CCn1c2ccccc2c2nnc(SC(CC)C(=O)Nc3nc(C)c(C(=O)OCC)s3)nc21 (stereo not drawn) -24.9%, CC(=O)c1ccc(NC(=O)C(C)NCc2ccc(Cl)cc2)cc1 (stereo not drawn) -14.8%, Cc1ccc(S(=O)(=O)N(C)c2ccc(OCC(=O)NC3=NCCS3)cc2)cc1 23%, CCN(CC)CCOC(=O)c1ccc(NC(=O)CNC(=O)c2ccccc2)cc1 7.44%, COc1ccc2c(c1)CCC/C2=N\OC(=O)c1ccccc1F -13.5%, CC(=O)CC[C@@H](C)O[C@@H]1OC(C)[C@H](O)CC1O (stereo partly drawn) 29.3%, CSc1ccccc1C(=O)Nc1cccc(C(C)=O)c1 -2.09%, Cc1ccc(CNC(=O)CCNC(=O)Cn2ccc3ccccc3c2=O)cc1 -21.6%, N#Cc1ccc(-c2ccc3nccn3c2)cc1 13.1%, O=C(Nc1nnc(S(=O)(=O)N2CCCCCC2)s1)c1cccc(Br)c1 -9.2%, Cc1cccc(NC(=O)Nc2ccc3c(c2)OCO3)n1 -14.3%, COc1ccc(C(C)C)cc1-c1ccc2nncn2c1 15.9%, N#Cc1c(-c2ccc(F)cc2)nc(-c2ccccc2)[nH]c1=O 8.84%, COc1ccc(C(CNC(=O)COc2ccccc2OC)N2CCCCC2)cc1 (stereo not drawn) -6.28%, O=C(OCc1cn(-c2ccc(Cl)c(Cl)c2)nn1)c1ccccc1Cl -2.76%, CCNc1nc(Oc2ccc(C(=O)OC)cc2)nc(N2CCOCC2)n1 7.61%, Clc1ncn(CCOc2ccccc2)c1Cl -9.73%, COc1ccc(Cn2c(=S)[nH]c3cc(C(=O)N4CCCCC4)ccc3c2=O)cc1 11.3%, Cc1cccc(Nc2ccccc2C(=O)NCc2ccco2)c1C 3.14%, CC1=C(C(=O)N(C(C)C)C(C)C)CC(CC(=O)NCC2CCCCC2)C(=O)N1Cc1ccccc1 (stereo not drawn) -28.7%, CCOc1ccc(CCNC(=O)CSc2cc(=O)n(C)c3ccc(Cl)cc23)cc1OCC 15.4%, CS(=O)(=O)N(CC(=O)N1CCCCCC1)c1cccc(Cl)c1Cl -9.4%, CC1CN(Cc2ccco2)C(=S)N(c2ccccc2)C1=O (stereo not drawn) 3.29%, Cc1ccc(S(=O)(=O)N(C)C)cc1NC(=O)c1n[nH]c(=O)c2ccccc12 -9.1%, Cc1ccc(NC(=S)N2CCCC(c3ccccc3)=N2)cc1 -20.4%, CC(=O)Nc1c(-c2ccc(C)cc2)nc2ccc(Cl)cn12 13.6%
